Compound activity as filed in PubChem.
Most compounds without a hit are left out; they make up all but 12% or so of the library.
BAZ2B inh – inhibitors of human BAZ2B bromodomain; Q9UIF8; AID 504333; AlphaScreen BAZ2B-H3K14Ac peptide displacement; Potency, µM (highest dose often 114 µM), usual class: inhibitors; actives 4.4% (n = 360,000); further: nearly all actives have a fitted effect of over 60% in size
Target sequence (Q9UIF8 whole entry, looked up): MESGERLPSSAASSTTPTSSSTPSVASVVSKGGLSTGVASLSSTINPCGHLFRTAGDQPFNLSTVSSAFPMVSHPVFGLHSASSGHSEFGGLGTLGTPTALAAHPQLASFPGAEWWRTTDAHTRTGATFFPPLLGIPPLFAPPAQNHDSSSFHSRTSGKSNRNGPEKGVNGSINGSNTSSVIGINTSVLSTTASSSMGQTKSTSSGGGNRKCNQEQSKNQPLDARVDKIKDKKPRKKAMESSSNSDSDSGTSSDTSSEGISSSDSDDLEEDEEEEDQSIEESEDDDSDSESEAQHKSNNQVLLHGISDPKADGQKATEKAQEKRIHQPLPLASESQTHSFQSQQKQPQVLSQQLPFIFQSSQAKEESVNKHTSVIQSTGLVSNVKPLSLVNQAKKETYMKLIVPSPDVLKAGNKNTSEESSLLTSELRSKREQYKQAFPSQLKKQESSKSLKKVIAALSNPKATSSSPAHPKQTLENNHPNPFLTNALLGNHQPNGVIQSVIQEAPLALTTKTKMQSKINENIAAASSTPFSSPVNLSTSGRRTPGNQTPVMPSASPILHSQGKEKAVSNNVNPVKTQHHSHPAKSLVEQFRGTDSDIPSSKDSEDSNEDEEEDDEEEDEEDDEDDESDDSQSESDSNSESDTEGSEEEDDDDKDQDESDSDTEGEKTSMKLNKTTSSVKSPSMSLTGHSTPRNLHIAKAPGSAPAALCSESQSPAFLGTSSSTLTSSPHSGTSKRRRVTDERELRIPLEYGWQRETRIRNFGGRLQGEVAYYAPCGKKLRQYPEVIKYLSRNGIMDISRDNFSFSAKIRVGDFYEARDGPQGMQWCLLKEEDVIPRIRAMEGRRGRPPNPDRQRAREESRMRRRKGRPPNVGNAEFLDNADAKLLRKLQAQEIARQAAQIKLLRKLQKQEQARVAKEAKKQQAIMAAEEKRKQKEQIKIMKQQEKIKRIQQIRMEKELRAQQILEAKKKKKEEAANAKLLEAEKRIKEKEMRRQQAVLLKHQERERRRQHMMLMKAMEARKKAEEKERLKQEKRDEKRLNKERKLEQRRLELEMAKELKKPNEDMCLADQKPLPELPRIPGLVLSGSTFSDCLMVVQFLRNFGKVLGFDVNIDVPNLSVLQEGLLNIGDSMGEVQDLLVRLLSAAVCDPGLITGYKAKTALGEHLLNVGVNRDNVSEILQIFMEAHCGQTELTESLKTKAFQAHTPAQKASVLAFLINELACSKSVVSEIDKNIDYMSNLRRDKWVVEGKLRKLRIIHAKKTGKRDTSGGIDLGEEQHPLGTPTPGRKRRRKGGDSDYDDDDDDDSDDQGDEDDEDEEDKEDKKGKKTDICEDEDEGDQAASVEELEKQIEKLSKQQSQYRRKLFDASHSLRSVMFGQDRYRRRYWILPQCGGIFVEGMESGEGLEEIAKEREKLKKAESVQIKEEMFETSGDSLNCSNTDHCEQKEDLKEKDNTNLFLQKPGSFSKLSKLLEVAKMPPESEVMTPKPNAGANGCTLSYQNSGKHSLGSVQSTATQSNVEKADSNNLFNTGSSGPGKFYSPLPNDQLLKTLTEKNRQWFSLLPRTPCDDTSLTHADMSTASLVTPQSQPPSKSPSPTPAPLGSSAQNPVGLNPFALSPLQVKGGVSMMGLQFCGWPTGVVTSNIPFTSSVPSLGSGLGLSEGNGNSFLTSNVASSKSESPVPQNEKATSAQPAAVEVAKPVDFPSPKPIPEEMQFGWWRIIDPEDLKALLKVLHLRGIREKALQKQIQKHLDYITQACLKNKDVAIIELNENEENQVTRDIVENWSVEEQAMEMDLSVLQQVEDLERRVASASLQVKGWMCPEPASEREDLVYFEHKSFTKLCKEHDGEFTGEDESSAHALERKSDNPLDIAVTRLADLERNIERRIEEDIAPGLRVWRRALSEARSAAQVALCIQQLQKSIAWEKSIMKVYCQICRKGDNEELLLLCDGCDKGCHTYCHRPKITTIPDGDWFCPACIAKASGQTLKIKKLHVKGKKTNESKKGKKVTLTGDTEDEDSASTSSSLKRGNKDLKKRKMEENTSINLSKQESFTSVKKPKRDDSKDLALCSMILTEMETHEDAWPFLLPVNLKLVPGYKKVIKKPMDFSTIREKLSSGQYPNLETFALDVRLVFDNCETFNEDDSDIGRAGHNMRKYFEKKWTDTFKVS
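Inhibition is scored as reduced AlphaScreen emission. The BAZ2B/b-H3(5-23)K14Ac complex (50 nM each) in PBS pH 7.4, 0.01% Tween-20 meets compound (up to 110 uM) for 30 min at RT before bead addition.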
JMJD2A Tudor – blocks the human JMJD2A Tudor domain; Potency, µM (highest dose often 114 µM), actives largely listed as inhibitors; AlphaScreen JMJD2A-Tudor / H3K4me3 peptide binding; actives 4.4% (n = 390,000); further: nearly all actives have a fitted effect of over 50% in size
HP1b binding inh – HP1-beta chromodomain-methylated histone interaction inhibition; AlphaScreen HP1-beta / biotin-H3K9me3 peptide binding; P83916; actives 0.56% (n = 390,000); Potency, µM (series often up to 114 µM), most hits filed as inhibitors; further: nearly all actives have a fitted effect of over 70% in size
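AlphaScreen: HP1-beta (50 nM) preformed 30 min with biotin-H3(1-18)K9me3 peptide (50 nM) in PBS pH 7.4, 0.01% Tween-20. Compound added for 30 min at RT, then streptavidin donor/nickel chelate acceptor beads (10 ug/mL) for 30 min.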
G9a block – G9a (human) methyltransferase inhibition; actives 8.8% (n = 350,000); G9a H3K9 monomethylation, AlphaScreen, 2 h; Potency, µM (highest dose often 102 µM), usual class: inhibitors; AID 504332; further: nearly all actives have a fitted effect of over 75% in size
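AlphaScreen detection with an anti-monomethyl H3K9 antibody quantified product after a 2 h room-temperature reaction containing 500 nM biotinylated H3K9 peptide, 20 µM SAM and 20 nM enzyme, which had been preincubated 15 min with compound.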
L3MBTL1 inh – inhibitors of human L3MBTL1 | Potency, µM (top dose mostly 57.1 µM), most hits filed as inhibitors | AlphaScreen L3MBTL1–H3K9me1 peptide binding | actives 0.66% (n = 230,000) | AID 485360; further: nearly all actives have a fitted effect of over 60% in size
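Read-out is AlphaScreen signal from streptavidin donor and nickel chelate acceptor beads (10 ug/mL final each) bridging L3MBTL1 (50 nM) and biotinylated K9-monomethylated H3(1-15) peptide (75 nM), after 30 min compound exposure at room temperature.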
Sfp inh – Sfp phosphopantetheinyl transferase inhibition; Biochemical Sfp PPTase activity, qHTS; Potency, µM, hits mostly inhibitors; actives 3.5% (n = 310,000);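 further: the enzyme is Sfp with the accession as filed and its product quenches rhodamine fluorescence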
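With Hepes-Na pH 7.6 buffer containing 10 mM MgCl2, Sfp (15 nM) modified BHQ-2-YbbR (12.5 uM) using rhodamine-CoA (5 uM). Two reads 30 minutes apart at 525/598 nm yielded each well's rate.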
Numbers stand for hits; – = inactive; ? = inconclusive; · = no result given; [ ] = dose if it differs, or a comment. The call rests on the fitted dose curve; in most records, active means well fitted curve in the direction sought with a large enough effect; inconclusive means small, poorly fitted or top-dose-only effect, or another doubt; inactive means no such curve, though single readings can be large; an effect the other way counts as inactive or inconclusive.

SMILES	BAZ2B inh	JMJD2A Tudor	HP1b binding inh	G9a block	L3MBTL1 inh	Sfp inh
N#Cc1cccc(C(=O)Nc2cc(S(=O)(=O)N3CCOCC3)ccc2N2CCCC2)c1	·	–	–	·	–	·
COc1cccc(NC(=O)CSc2nnnn2C2CCCCC2)c1	–	–	–	–	·	–
CCN(CC)C(c1ccc(F)cc1)c1nnnn1C1CCCCC1 (stereo not given)	–	–	–	89.1µM	–	–
O=C(N[C@@H](Cc1c[nH]c2ccccc12)C(=O)O)c1ccc(Cl)cc1	–	–	–	–	–	–
CCc1ccccc1OC[C@@H](O)CN[C@H]1CCCc2ccccc21	?	39.8µM	–	3.98µM	–	50.1µM
O=C(CCc1ccccc1)NC(=S)Nc1cc(C(F)(F)F)ccc1N1CCOCC1	–	–	–	–[0.501 µM]	–	–
O=C(CCC(=O)OCc1ccc(Br)cc1)Nc1ccccc1	–	50µM	–	–	–	–
O=C(/C=C/c1ccccc1[N+](=O)[O-])c1ccccc1Br	32µM	56µM	?	40µM	–[11.4 µM]	?
O=C(Cn1c(=O)n(-c2ccccc2)c(=O)c2sc3ccccc3c21)N1CCCC1	–	–	–	–	·	·
COc1ccc(NC(=S)NCc2ccc(S(N)(=O)=O)cc2)cc1OC	–	?	–	?	·	–
Cc1ccc(-c2cc(C(=O)N/N=C/c3ccc([N+](=O)[O-])o3)c3ccccc3n2)o1	–	–	–	44.7µM	·	?
Cc1cc(C)n2c(SCC(=O)Nc3ccc(F)cc3F)nnc2n1	–	89µM	–	?	–	–
Cc1ccc(-n2sc3ccccc3c2=O)cc1S(=O)(=O)N1CCCCC1	5.62µM	7.94µM	?	0.891µM	–	1.58µM
Nc1ccccc1SCc1c(Cl)cccc1Cl	–	–	–	–	–	–
CCOC(=O)C(NC(=O)CC(C)C)(Nc1sc(C)c(CC)c1C#N)C(F)(F)F (stereo not given)	–	–	–	–	–	–
CC1=C(/C=C/C(=O)O)C(C)(C)CCC1	–	–	–	–	·	–
CCc1cc2c(=O)c(-c3nc4ccccc4[nH]3)coc2c(CN2CCCCC2)c1O	79µM	–	–	?	–	–
COc1ccccc1CNC(=O)C/C(C)=N/NC(=O)COc1ccc(C)cc1Br	–	–	–	–	–	–
O=C(Nc1nnc(C(F)(F)F)s1)c1ccc(Br)s1	–	–	–	50µM	–	–
O=C(Nc1ccc(N2CCN(Cc3ccccc3)CC2)cc1)c1ccccc1[N+](=O)[O-]	–	–	–	–	–	–
C=CCSc1nc2c(c(=O)[nH]c(=O)n2C)n1CC	–	–	?	?	–	14.1µM
Cc1ccccc1C(=O)Nc1ccc(N2CCCC2)cc1	?	28µM	–	3.2µM	–	–
CCOc1cc(/C=N/Nc2nn3cnnc3c3ccccc23)ccc1O	–	–	–	–	–	?
NNc1nnc(-c2ccccc2)c(-c2ccccc2)n1	79.4µM	?	–	?	·	–
CCN(C(=O)COc1ccccc1C(=O)NCc1ccccc1)C1CCS(=O)(=O)C1 (stereo not given)	–	–	–	?	–	·
SMILES	BAZ2B inh	JMJD2A Tudor	HP1b binding inh	G9a block	L3MBTL1 inh	Sfp inh
CCC(C)C(=O)Nc1nnc(-c2cccs2)s1 (stereo not given)	–	–	–	14.1µM	–	50.1µM
Cc1ccccc1CNC(=O)CC1C(=O)NCCN1CC1CCCCC1 (stereo not given)	–	–	–	?	–	–
CSc1nnc2c3cc(C)ccc3n(Cc3ccccc3)c2n1	–	–	–	?	–	56.2µM
CCOC(=O)CSc1nc2c(sc(=S)n2-c2ccccc2OC)c(=O)n1Cc1ccco1	–	–	–	45µM	–	–
CCOc1ccccc1CNC(=O)CCc1c(C)nn(-c2ccc(N3CCCCC3)nn2)c1C	–	–	–	–	·	·
COc1ccccc1-c1ccc2ncnc(NCCNC(C)=O)c2c1	·	·	·	–[0.501 µM]	·	–
Nc1nc2ncc(=O)[nH]c2c(=O)[nH]1	·	·	·	·	·	–
